FBPA coupling cs – qHTS Assay for Inhibitors of Fructose-1,6-bisphosphate Aldolase from Giardia Lamblia: Coupling assay counterscreen. coupling enzyme system counterscreen, AmpLite Red fluorescence. activity change, negative = inhibition, % at 58.2 µM, hits read low. hit rate 0.67% among 290,000. AID 2472, 2010; in the data active means activity change below about -30%
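Final compound at 57.5 uM, incubated 10 min at RT with coupling enzyme reagent (glyceraldehyde-3-phosphate), then 20 min with substrate and AmpLite Red detection. Fluorescence read at 525/598 nm; tests interference with the coupling assay, not aldolase inhibition.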
Tau fibril FP – qHTS for Inhibitors of Tau Fibril Formation, Fluorescence Polarization. hit rate 0.39% among 280,000. K18 P301L tau heparin fibrillization, Alexa594 FP, 6 h. Microtubule-associated protein tau (Homo sapiens), P10636. AID 1468, 2008. Potency, µM (doses to about 57.7 µM), for inactives: top-dose activity, negative = inhibition, most hits filed as inhibitors; further: potency means the concentration at half of the fitted maximal effect; nearly all actives have a fitted effect of over 55% in size
Target sequence (P10636 561-689 P618L limits assumed): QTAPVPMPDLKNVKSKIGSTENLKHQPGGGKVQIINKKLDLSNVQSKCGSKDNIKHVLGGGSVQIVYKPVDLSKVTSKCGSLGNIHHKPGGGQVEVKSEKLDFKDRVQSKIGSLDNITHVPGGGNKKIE
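Heparin (20 uM) drove fibril formation of recombinant tau K18 P301L, 15 uM unlabeled with 0.24 uM Alexa 594 label, for 6 hr at 37 C in 100 mM sodium acetate pH 7. Fluorescence polarization (555/632 nm) read 1 hr after 30 uM ThT.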
Tau fluor cs – Counterscreen qHTS for Inhibitors of Tau Fibril Formation, Fluorescence Polarization. tau K18 P301L Alexa594 fluorescence, heparin fibrillization. Potency, µM (doses to about 57.7 µM), without a hit: at the highest dose activity change, negative = decrease. hit rate 0.93% among 280,000. AID 1463, 2008; further: potency means the concentration at half of the fitted maximal effect; nearly all actives have a fitted effect of over 55% in size
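Human tau K18 P301L (15 uM unlabeled, 0.24 uM Alexa 594-labeled) in 100 mM sodium acetate pH 7 with 20 uM heparin, 6 hr at 37 C. ThT 30 uM added, 1 hr ambient; Alexa 594 FP and total fluorescence read at 555/632 nm.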
Tau ThT inhib – qHTS for Inhibitors of Tau Fibril Formation, Thioflavin T Binding | Microtubule-associated protein tau (Homo sapiens), P10636 | recombinant tau K18 P301L (four-repeat tau fragment), heparin-induced fibrillization, ThT fluorescence | Potency, µM (titrated, usually from 57.4 µM), for the others: at the top dose activity, negative = inhibition, hits mostly inhibitors | hit rate 2.1% among 270,000; further: potency means the concentration at half of the fitted maximal effect; nearly all actives have a fitted effect of over 55% in size
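Tau K18 P301L fragment (15 uM unlabeled plus 0.24 uM Alexa 594-labeled) in 100 mM sodium acetate pH 7 with compound, fibrillization induced by 20 uM heparin for 6 hr at 37 C. Thioflavin T (30 uM) added, fluorescence read after 1 hr (ex 450, em 510 nm).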
Starred values were filed as active, the others as inactive; [ ] = remark or other dose. This is a sample that favours compounds with a hit; in the whole collection about 2.7% have one here. Unless noted, the call rests on the fitted dose curve; in most records, active means well fitted curve in the direction sought with a large enough effect; inconclusive means small, poorly fitted or top-dose-only effect, or another doubt; inactive means no such curve, though single readings can be large; an effect the other way counts as inactive or inconclusive. On the % scale 0 is the no-effect control and ±100 the full control effect.

For Cc1ccc(N=c2c([N+](=O)[O-])nn(-c3ccc(Cl)cc3)n2O)cc1C the results were FBPA coupling cs 2, Tau fibril FP -3%, Tau fluor cs inconclusive and Tau ThT inhib 13µM*.
For COc1ccc(C(Nc2ccccn2)c2ccc3ccc(C)nc3c2O)cc1C (stereo not drawn) the results were Tau fibril FP 3%, Tau fluor cs -19% and Tau ThT inhib 16µM*.
For CCn1c2ccc(OC)cc2c2nc3ccccc3nc21 the results were FBPA coupling cs -1, Tau fibril FP -10%, Tau fluor cs -6% and Tau ThT inhib 5%.
`CCCCC1=CC2=CC(=O)C(C)(OC(=O)CC)C(=O)C2=CN1CCc1c[nH]c2ccccc12` (stereo not drawn) gave FBPA coupling cs -2, Tau fibril FP 2%[11.6 µM], Tau fluor cs 2%[11.6 µM] and Tau ThT inhib inconclusive.
For O=C(Nc1nc2ccc(F)cc2s1)c1nc(S(=O)(=O)Cc2ccccc2)ncc1Cl the results were Tau fibril FP -13%, Tau fluor cs -30% and Tau ThT inhib 7.1µM*.
For CC(C)(C)OC(=O)N1CCN(c2ccc([N+](=O)[O-])cc2)CC1 the results were FBPA coupling cs 1, Tau fibril FP -2%, Tau fluor cs -14% and Tau ThT inhib 4µM*.
`COc1ccc(C(C)C)cc1S(=O)(=O)NCCc1c(C)[nH]c2c(Cl)cccc12` gave Tau fibril FP 2%, Tau fluor cs inconclusive and Tau ThT inhib inconclusive.
For CCOc1cc(/C=N\Nc2nc(-c3ccc(C)cc3)c(NC(C)=O)s2)ccc1O the results were FBPA coupling cs -4, Tau fibril FP 10%, Tau fluor cs inconclusive and Tau ThT inhib 20µM*.
COC(=O)N1[C@H]2CC[C@@]3(C)C=C(C)O[C@]1(C)C3c1ccccc12 was read as FBPA coupling cs -2, Tau fibril FP -1%, Tau fluor cs -8% and Tau ThT inhib -4%.
`CC(C)Cn1c(/C=N/Nc2nc3ccccc3[nH]2)nc2ccccc21` gave FBPA coupling cs 0, Tau fibril FP 13%, Tau fluor cs 28µM*[quencher] and Tau ThT inhib inconclusive.
CCCCc1ccc(NC(=O)N[C@@H](C)C(=O)O)cc1 was read as FBPA coupling cs -1, Tau fibril FP 3%, Tau fluor cs 0% and Tau ThT inhib -2%.
`Cc1ccc(C)c(S(=O)(=O)/N=C2\C=C(NS(=O)(=O)c3ccccc3)C(=O)c3ccccc32)c1` gave FBPA coupling cs -50*.
Screening Cc1ccc2c(c1)Sc1c(ccc3ccccc13)N2 returned FBPA coupling cs -20, Tau fibril FP 0%, Tau fluor cs 14µM*[quencher] and Tau ThT inhib 3.2µM*.
For CCc1nc(-c2ccc(C)c(S(=O)(=O)N3CCN(c4ccc(C(C)=O)cc4)CC3)c2)no1 the results were Tau fibril FP 9%, Tau fluor cs -11% and Tau ThT inhib -1%.
For COc1ccc(CNCc2ccc3c(c2)n(C)c(=O)n3C)cc1 the results were Tau fibril FP 5%, Tau fluor cs 7% and Tau ThT inhib 12%.
`COc1ccc(-n2nc(C)c3c(C(F)(F)F)cc(-c4cccnc4)nc32)cc1` gave Tau fibril FP -5%, Tau fluor cs -17% and Tau ThT inhib -6%.
Screening CCc1cccc(C)c1NS(=O)(=O)c1ccc(-n2cccn2)cc1 returned Tau fibril FP -10%, Tau fluor cs -18% and Tau ThT inhib 4%.
Screening CC1=C(c2ccc(C)cc2)S(=O)(=O)N(Cc2ccc(C(=O)Nc3ccc(F)cc3C)cc2)C1=O returned Tau fibril FP 2%, Tau fluor cs -20% and Tau ThT inhib -10%.
Screening CCOc1ccc(/C=C/C(=O)c2cc(Br)ccc(=O)c2O)cc1 returned FBPA coupling cs -2, Tau fibril FP inconclusive, Tau fluor cs inconclusive and Tau ThT inhib 4.5µM*.
Screening CC1=CC2(O)OCCN(CCO)C2=CC1=O (stereo not drawn) returned FBPA coupling cs -67*, Tau fibril FP inconclusive, Tau fluor cs inconclusive and Tau ThT inhib 28µM*.
For Nc1c(C(=O)NCc2ccco2)c2nc3ccccc3nc2n1CCc1ccc(F)cc1 the results were FBPA coupling cs -34*, Tau fibril FP inconclusive, Tau fluor cs inconclusive and Tau ThT inhib inconclusive.
`COc1ccccc1Cn1c(SCC(=O)C(C)(C)C)nc2ccccc2c1=O` gave Tau fibril FP inconclusive, Tau fluor cs -18% and Tau ThT inhib 10%.
Screening CN(C)S(=O)(=O)NCCNC(=O)c1cc(OCC(F)(F)F)ccc1OCC(F)(F)F returned FBPA coupling cs 3, Tau fibril FP -3%, Tau fluor cs 4% and Tau ThT inhib 1%.
COc1ccccc1NC(=S)N=Nc1c(O)[nH]c2ccc(Br)cc12 was read as FBPA coupling cs 0, Tau fibril FP -2%, Tau fluor cs inconclusive and Tau ThT inhib inconclusive.
`Nn1cnnc1N/N=C/c1ccc(Cl)c([N+](=O)[O-])c1` gave FBPA coupling cs -26, Tau fibril FP inconclusive, Tau fluor cs -26% and Tau ThT inhib 25µM*.
For CCOC(=O)c1c(NC(=O)c2cc(-c3ccc(OC)c(OC)c3)on2)sc2c1CCCC2 the results were Tau fibril FP -12%, Tau fluor cs -4% and Tau ThT inhib -11%.
For COC(=O)c1c(SCC(=O)Nc2cccc(C(F)(F)F)c2)[nH]c2ccccc2c1=O the results were Tau fibril FP -8%, Tau fluor cs 16µM*[quencher] and Tau ThT inhib 14µM*.
Screening CC(C)c1ccc(NC(=O)C2CCCN(S(=O)(=O)c3ccc4[nH]c(=O)oc4c3)C2)cc1 (stereo not drawn) returned Tau fibril FP -12%, Tau fluor cs -20% and Tau ThT inhib 3%.
COC(=O)c1cc2oc3ccccc3c2n1CC(=O)Nc1ccc(C)cc1C was read as Tau fibril FP -2%, Tau fluor cs -4% and Tau ThT inhib -9%.
Cc1ccnc(SCC(=O)Nc2oc(-c3ccccc3)c(-c3ccccc3)c2C#N)n1 was read as FBPA coupling cs 7, Tau fibril FP -11%, Tau fluor cs -21% and Tau ThT inhib 0%.
`CN(C)c1ccc(N=Nc2ccccc2C(=O)OCC(=O)N(C)C2CCCCC2)cc1` gave FBPA coupling cs -1, Tau fibril FP 12%, Tau fluor cs inconclusive and Tau ThT inhib 7.9µM*.
For Cc1ccc(Nc2nc(-c3ccc(O)c(O)c3)cs2)nc1 the results were FBPA coupling cs -11, Tau fibril FP 14%, Tau fluor cs 14µM*[quencher] and Tau ThT inhib 10µM*.

High-throughput results: PubChem, National Center for Advancing Translational Sciences (NCATS)
